Laboratory results reported in PubChem BioAssay (EPA / NIEHS).
Results filed as inconclusive are left out. Activity calls are given as the source filed them. Rule for the calls: active = hit-call score of the fitted dose curve at least 0.9, where 1 is the maximum; inconclusive = response in the unintended direction; inactive = score below 0.9.

Columns and labels:
[1] = molecular target: human Dual Specificity Protein Phosphatase 3 (DUSP3), DUSP3 (gene 1845) (UniProt P51452); experiment: NVS_ENZ_hDUSP3: NovaScreen (NVS) Enzymatic Assay for human Dual Specificity Protein Phosphatase 3 (DUSP3) (AID 2283152);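 note: phosphatase activity of recombinant human DUSP3 on a fluorogenic substrate without cells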
Outline: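 Cell-free assay with recombinant human DUSP3 and fluorogenic substrate, read by fluorescence intensity. Primary screen ran duplicate at 25 uM; actives followed up in concentration series; loss of signal versus DMSO scored.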

[2] = molecular target: human Phosphodiesterase 10 (PDE10), PDE10A (gene 10846) (UniProt Q9Y233); experiment: NVS_ENZ_hPDE10: NovaScreen (NVS) Enzymatic Assay for human Phosphodiesterase 10 (PDE10) (AID 2283195)
Outline: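 PDE10A, cell-free; 1 h incubation; fluorescence intensity + electrophoretic mobility shift separating substrate/product; DMSO = baseline; 25 uM duplicate primary, CRC up to 50 uM.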

[3] = molecular target: human Beta-secretase (BACE), BACE1 (gene 23621) (UniProt P56817); experiment: NVS_ENZ_hBACE: NovaScreen (NVS) Enzymatic Assay for human Beta-secretase (BACE) (AID 2283140);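 note: hits are inhibitors that reduce fluorescent substrate signal versus DMSO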
Outline: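 Cell-free fluorescence-intensity assay of recombinant BACE1 expressed in SF9 cells, read 1 hour after dosing. Loss of signal indicates reduced protease activity, fitted relative to DMSO negative control. Primary screen at 25 uM in duplicate; actives followed in concentration series.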

[4] = molecular target: human Ephrin type-A Receptor 1 (EphA1), EPHA1 (gene 2041) (UniProt P21709); experiment: NVS_ENZ_hEphA1: NovaScreen (NVS) Enzymatic Assay for human Ephrin type-A Receptor 1 (EphA1) (AID 2283158);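 note: activity is signal loss versus DMSO meaning EphA1 kinase inhibition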
Outline: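 Biochemical kinase assay run cell-free; 1 h incubation; readout is fluorescence with mobility-shift separation of product. Concentration-response up to 50 uM for actives from a 25 uM screen.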

[5] = molecular target: human Matrix Metalloproteinase-9 (MMP9), MMP9 (gene 4318) (UniProt P14780); experiment: NVS_ENZ_hMMP9: NovaScreen (NVS) Enzymatic Assay for human Matrix Metalloproteinase-9 (MMP9) (AID 2283190);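 note: cell-free recombinant MMP9 protease activity read by fluorescent substrate signal; active means inhibition seen as loss of fluorescence signal versus DMSO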
Outline: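 Inhibition was scored as loss of fluorescence signal against DMSO controls. The recombinant protease was exposed to chemicals for 1 hour before reading; initial testing used 25 uM in duplicate.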

[6] = molecular target: human Phosphoinositide 3-kinase alpha (PI3Ka), PIK3CA (gene 5290) (UniProt P42336); experiment: NVS_ENZ_hPI3Ka: NovaScreen (NVS) Enzymatic Assay for human Phosphoinositide 3-kinase alpha (PI3Ka) (AID 2283196)
Outline: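 Chemicals were first screened at 25 uM in duplicate, then hits were run as concentration series up to 50 uM. Enzyme activity was measured by fluorescence after mobility-shift separation, with loss of signal relative to DMSO taken as activity.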

[7] = molecular target: human Vascular Endothelial Growth Factor Receptor 1 (VEGFR1), FLT1 (gene 2321) (UniProt P17948); experiment: NVS_ENZ_hVEGFR1: NovaScreen (NVS) Enzymatic Assay for human Vascular Endothelial Growth Factor Receptor 1 (VEGFR1) (AID 2283226)
Outline: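 Cell-free assay of recombinant human VEGFR1 kinase with substrate, measured 1 h after dosing; fluorescence with electrophoretic mobility-shift separation of substrate and product, referenced to DMSO; primary screen at 25 uM in duplicate, actives then run in concentration series.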

[8] = molecular target: human Adenosine A2a Receptor (AdoRA2a), ADORA2A (gene 135) (UniProt P29274); experiment: NVS_GPCR_hAdoRA2a: NovaScreen (NVS) G Protein-Coupled Receptor Assay for human Adenosine A2a Receptor (AdoRA2a) (AID 2283256)
Outline: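 Cell-free radioligand binding on membranes from HEK293 expressing the receptor; competitive displacement read 1.5 h after dosing by filter-based scintillation counting. Primary screen in duplicate at 25 uM; actives followed in concentration series, with DMSO as baseline.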

[9] = molecular target: D(1A) dopamine receptor (Homo sapiens) (UniProt P21728); experiment: NVS_GPCR_hDRD1: NovaScreen (NVS) G Protein-Coupled Receptor Assay for human Dopamine Receptor D1 (DRD1) (AID 2283269)
Outline: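 HEK293-derived receptor preparation; radioligand competitive displacement; 1 h; filtration + scintillation counting. DMSO = negative control/baseline. Primary: 25 uM, duplicate; secondary: concentration–response for actives.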

[10] = molecular target: Muscarinic acetylcholine receptor M2 (Homo sapiens) (UniProt P08172); experiment: NVS_GPCR_hM2: NovaScreen (NVS) G Protein-Coupled Receptor Assay for human Muscarinic, M2 Receptor (AID 2283273)
Outline: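 CHO membrane prep, radioligand + test compound, 1 h; filtration, scintillation count. Screen 25 uM duplicate → conc. series for actives. Readout: decrease in binding vs DMSO control.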

[11] = molecular target: human Neurokinin, NK2 Receptor, TACR2 (gene 6865) (UniProt P21452); experiment: NVS_GPCR_hNK2: NovaScreen (NVS) G Protein-Coupled Receptor Assay for human Neurokinin, NK2 Receptor (AID 2283278);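 note: actives reduce bound radioligand signal relative to DMSO baseline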
Outline: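 Filter-based scintillation counting measured radioligand bound to receptor extracted from CHO cells, 4 hours after compound addition. Chemicals screened first at 25 uM in duplicate, with actives retested in concentration series relative to DMSO.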

[12] = molecular target: human Opioid Receptor Mu (Opiate Mu), OPRM1 (gene 4988) (UniProt P35372); experiment: NVS_GPCR_hOpiate_mu: NovaScreen (NVS) G Protein-Coupled Receptor Assay for human Opioid Receptor Mu (Opiate Mu) (AID 2283290);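 note: hits lower bound tracer signal versus DMSO meaning displacement of the ligand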
Outline: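 CHO-derived receptor protein, cell-free; radioligand displacement, filtration + scintillation counting, read at 2.5 h. DMSO = negative control/baseline. Primary: 25 uM single conc, duplicate; secondary: concentration series.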

[13] = molecular target: Sodium channel protein type 1 subunit alpha (Rattus norvegicus) (UniProt P04774); experiment: NVS_IC_rNaCh_site2: NovaScreen (NVS) Ion Channel Assay for rat Sodium Channel, Site 2 (NaCh) (AID 2283322);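 note: hit means loss of radioligand binding signal relative to DMSO so AC50 marks displacement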
Outline: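 Membranes: rat forebrain. Format: competitive radioligand displacement, filter separation, scintillation readout, 1 h exposure. Primary screen in duplicate at 25 uM; actives retested in concentration series.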

[14] = molecular target: human Thromboxane A2 Receptor (TXA2), TBXA2R (gene 6915) (UniProt P21731); experiment: NVS_GPCR_hTXA2: NovaScreen (NVS) G Protein-Coupled Receptor Assay for human Thromboxane A2 Receptor (TXA2) (AID 2283282);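 note: actives reduce bound radioligand signal relative to DMSO baseline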
Outline: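 Biochem binding, human platelets, cell-free; competitive radioligand displacement; 1 h; filter radiodetection. 25 uM duplicate primary, conc. series secondary; DMSO neg. ctrl.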

[15] = molecular target: human Caspase 5 (CASP5), CASP5 (gene 838) (UniProt P51878); experiment: NVS_ENZ_hCASP5: NovaScreen (NVS) Enzymatic Assay for human Caspase 5 (CASP5) (AID 2283137)
Outline: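 Recombinant E. coli-expressed human caspase 5 in a cell-free enzyme assay; fluorescence intensity read 2 hours after chemical dosing. Single-concentration duplicate screen at 25 uM, then concentration-response up to 50 uM for hits; DMSO negative control.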

[16] = molecular target: human Esterase Plasma (ES), BCHE (gene 590) (UniProt P06276); experiment: NVS_ENZ_hES: NovaScreen (NVS) Enzymatic Assay for human Esterase Plasma (ES) (AID 2283157)
Outline: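 Chemicals were added to plasma-extracted human enzyme in a cell-free format, and activity was read colorimetrically after 0.25 hour. Activity loss was referenced to DMSO; concentration-response top dose was 50 uM.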

Sequence of human Matrix Metalloproteinase-9 (MMP9), MMP9 (gene 4318) (P14780 whole entry, looked up): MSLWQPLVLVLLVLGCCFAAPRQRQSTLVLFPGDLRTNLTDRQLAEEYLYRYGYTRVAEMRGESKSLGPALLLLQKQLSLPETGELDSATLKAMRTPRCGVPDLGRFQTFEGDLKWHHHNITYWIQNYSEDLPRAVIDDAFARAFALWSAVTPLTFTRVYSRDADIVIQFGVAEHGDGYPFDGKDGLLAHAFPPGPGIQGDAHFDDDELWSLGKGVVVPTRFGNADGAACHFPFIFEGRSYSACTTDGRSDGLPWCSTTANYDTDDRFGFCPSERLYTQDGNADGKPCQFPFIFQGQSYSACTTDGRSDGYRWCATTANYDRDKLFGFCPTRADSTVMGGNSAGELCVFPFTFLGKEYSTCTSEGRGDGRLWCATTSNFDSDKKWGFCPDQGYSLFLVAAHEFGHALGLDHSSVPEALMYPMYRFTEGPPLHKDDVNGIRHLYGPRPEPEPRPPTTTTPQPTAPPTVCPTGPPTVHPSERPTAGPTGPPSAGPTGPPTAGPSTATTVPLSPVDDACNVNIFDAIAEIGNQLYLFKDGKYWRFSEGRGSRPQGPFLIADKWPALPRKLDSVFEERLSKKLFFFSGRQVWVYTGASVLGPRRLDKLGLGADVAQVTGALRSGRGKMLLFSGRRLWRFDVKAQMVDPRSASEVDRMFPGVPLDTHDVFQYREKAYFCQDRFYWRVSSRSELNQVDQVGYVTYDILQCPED
Sequence of D(1A) dopamine receptor (Homo sapiens) (P21728 whole entry, looked up): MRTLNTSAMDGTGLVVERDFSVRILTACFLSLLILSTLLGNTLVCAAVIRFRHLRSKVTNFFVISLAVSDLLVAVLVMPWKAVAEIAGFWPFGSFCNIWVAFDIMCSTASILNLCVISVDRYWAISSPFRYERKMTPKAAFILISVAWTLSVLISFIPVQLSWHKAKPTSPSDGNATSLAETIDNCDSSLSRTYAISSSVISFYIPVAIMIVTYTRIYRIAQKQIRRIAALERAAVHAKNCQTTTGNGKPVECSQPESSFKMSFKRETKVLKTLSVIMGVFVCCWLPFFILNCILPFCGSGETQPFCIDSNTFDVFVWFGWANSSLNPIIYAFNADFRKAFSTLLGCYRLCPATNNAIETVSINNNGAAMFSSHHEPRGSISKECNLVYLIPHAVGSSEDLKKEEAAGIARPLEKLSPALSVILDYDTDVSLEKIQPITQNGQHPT
Sequence of human Vascular Endothelial Growth Factor Receptor 1 (VEGFR1), FLT1 (gene 2321) (P17948 whole entry, looked up): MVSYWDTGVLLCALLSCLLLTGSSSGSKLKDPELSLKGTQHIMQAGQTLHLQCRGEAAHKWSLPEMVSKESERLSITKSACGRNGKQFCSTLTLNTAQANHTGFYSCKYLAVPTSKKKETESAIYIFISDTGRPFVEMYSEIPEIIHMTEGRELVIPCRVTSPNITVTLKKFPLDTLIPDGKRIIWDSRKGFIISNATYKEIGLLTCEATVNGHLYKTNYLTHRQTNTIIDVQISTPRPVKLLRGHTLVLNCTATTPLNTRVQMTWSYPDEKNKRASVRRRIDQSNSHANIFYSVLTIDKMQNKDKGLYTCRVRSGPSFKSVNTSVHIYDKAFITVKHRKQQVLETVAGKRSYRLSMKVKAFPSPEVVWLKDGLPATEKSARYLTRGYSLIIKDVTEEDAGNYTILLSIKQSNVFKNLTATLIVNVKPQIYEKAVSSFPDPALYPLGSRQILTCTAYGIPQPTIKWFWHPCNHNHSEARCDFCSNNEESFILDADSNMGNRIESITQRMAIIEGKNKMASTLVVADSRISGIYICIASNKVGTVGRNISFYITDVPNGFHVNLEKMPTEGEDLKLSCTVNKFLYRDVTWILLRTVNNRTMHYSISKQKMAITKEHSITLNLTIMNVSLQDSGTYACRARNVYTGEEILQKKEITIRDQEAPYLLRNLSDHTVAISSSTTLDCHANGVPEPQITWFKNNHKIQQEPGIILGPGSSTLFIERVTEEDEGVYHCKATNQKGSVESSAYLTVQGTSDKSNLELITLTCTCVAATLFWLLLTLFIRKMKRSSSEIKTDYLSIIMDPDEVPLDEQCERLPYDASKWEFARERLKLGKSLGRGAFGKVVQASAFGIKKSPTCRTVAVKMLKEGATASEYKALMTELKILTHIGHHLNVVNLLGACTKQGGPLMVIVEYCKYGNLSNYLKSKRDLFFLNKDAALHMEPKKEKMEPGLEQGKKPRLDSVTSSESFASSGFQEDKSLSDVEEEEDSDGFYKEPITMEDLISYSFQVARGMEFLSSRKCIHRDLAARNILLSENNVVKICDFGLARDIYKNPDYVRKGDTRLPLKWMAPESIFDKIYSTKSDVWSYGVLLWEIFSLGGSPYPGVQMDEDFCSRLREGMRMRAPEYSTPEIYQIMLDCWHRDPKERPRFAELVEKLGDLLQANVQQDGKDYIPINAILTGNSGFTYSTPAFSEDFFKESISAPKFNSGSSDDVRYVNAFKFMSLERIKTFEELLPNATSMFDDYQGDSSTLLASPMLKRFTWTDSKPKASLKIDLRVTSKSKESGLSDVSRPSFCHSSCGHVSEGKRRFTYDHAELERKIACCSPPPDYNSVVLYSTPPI
Sequence of human Phosphodiesterase 10 (PDE10), PDE10A (gene 10846) (Q9Y233 whole entry, looked up): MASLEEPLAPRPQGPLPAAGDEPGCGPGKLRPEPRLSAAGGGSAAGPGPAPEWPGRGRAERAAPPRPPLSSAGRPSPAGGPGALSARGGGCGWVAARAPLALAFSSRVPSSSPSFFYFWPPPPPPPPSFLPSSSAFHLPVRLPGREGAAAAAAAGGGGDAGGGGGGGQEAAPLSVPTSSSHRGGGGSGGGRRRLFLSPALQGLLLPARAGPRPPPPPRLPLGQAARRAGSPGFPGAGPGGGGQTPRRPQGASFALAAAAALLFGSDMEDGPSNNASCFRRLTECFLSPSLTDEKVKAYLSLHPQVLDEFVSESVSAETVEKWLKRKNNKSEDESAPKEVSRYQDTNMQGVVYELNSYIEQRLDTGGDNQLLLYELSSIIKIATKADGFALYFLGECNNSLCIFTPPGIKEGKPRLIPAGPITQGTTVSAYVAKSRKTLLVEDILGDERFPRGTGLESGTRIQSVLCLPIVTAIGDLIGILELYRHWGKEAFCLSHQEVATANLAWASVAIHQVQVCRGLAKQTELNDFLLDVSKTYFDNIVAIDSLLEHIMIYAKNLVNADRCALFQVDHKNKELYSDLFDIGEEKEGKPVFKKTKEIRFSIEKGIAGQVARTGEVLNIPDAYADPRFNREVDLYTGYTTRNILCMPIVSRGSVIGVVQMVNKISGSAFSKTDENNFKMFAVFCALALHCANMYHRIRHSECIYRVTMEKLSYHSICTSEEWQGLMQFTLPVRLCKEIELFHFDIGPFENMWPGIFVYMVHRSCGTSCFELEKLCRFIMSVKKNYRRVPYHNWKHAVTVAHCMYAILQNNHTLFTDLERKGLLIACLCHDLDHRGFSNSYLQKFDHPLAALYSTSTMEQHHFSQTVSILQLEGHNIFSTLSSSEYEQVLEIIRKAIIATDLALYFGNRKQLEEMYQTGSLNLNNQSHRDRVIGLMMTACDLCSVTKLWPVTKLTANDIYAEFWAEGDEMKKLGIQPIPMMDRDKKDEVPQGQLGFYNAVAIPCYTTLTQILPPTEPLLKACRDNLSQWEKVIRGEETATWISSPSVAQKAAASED
Sequence of human Ephrin type-A Receptor 1 (EphA1), EPHA1 (gene 2041) (P21709 whole entry, looked up): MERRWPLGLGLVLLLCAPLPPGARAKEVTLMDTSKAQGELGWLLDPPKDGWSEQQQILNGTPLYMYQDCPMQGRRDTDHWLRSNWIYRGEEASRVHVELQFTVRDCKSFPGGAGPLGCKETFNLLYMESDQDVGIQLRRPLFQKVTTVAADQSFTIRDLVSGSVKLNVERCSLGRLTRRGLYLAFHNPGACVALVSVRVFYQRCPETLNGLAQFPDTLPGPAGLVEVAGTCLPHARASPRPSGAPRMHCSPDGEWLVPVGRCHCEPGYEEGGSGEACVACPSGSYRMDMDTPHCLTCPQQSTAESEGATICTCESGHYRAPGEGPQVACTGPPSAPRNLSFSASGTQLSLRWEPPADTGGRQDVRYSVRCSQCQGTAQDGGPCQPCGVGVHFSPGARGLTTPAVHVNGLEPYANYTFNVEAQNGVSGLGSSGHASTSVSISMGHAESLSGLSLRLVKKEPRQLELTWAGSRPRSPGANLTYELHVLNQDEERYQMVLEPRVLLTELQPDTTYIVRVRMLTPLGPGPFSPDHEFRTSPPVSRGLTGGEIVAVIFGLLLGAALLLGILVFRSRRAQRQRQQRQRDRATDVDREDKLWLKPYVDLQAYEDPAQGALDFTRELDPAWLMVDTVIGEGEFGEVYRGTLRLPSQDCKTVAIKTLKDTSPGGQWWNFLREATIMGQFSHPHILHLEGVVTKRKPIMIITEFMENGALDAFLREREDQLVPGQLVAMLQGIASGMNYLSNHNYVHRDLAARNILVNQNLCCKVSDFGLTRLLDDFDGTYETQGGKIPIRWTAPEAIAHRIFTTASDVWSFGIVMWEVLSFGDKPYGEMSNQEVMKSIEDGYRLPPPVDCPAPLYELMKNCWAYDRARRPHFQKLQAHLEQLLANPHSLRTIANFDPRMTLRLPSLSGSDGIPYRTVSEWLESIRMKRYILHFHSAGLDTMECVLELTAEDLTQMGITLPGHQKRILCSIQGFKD
Sequence of human Beta-secretase (BACE), BACE1 (gene 23621) (P56817 whole entry, looked up): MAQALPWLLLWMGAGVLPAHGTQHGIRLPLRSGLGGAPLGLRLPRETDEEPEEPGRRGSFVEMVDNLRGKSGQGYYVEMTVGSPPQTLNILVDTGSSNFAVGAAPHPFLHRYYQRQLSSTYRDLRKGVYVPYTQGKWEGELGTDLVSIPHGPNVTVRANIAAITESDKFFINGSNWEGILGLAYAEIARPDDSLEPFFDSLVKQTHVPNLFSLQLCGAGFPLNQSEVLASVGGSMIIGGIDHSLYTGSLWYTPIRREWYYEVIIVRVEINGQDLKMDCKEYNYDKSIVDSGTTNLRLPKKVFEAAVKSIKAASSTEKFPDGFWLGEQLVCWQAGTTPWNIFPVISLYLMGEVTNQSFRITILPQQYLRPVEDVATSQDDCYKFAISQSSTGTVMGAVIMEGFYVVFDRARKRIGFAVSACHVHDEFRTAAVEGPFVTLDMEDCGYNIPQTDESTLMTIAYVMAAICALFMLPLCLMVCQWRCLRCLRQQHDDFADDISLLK

Question: With `O=C1CCC(=O)N1Cl` as the compound, how does the AC50 [1] read?
Answer: The AC50 was 16.5 µM (active).

Question: How did the outcome [2] turn out when `C=C(C)C(=O)OCC(C)C` was run?
Answer: The outcome was “inactive”.

Question: `CCCCCCCCCCCCCCCC[N+](C)(C)CC` was tested. Which AC50 [3] did it give?
Answer: Its AC50 is 6.41 µM (active).

Question: What about the AC50 [1] of the same compound?
Answer: Its AC50 is 20.8 µM (active).

Question: And the outcome [4]?
Answer: The outcome was “inactive”.

Question: What about the outcome [5] of the same compound?
Answer: Its outcome is “inactive”.

Question: What about the outcome [2] of the same compound?
Answer: The outcome was “inactive”.

Question: And the AC50 [6]?
Answer: The AC50 was 1.95 µM (active).

Question: What about the outcome [7] of the same compound?
Answer: The outcome was “inactive”.

Question: What about the AC50 [8] of the same compound?
Answer: Its AC50 is 44.2 µM (active).

Question: And the AC50 [9]?
Answer: The AC50 was 1.95 µM (active).

Question: And the AC50 [10]?
Answer: Its AC50 is 0.395 µM (active).

Question: And the AC50 [11]?
Answer: Its AC50 is 1.78 µM (active).

Question: And the AC50 [12]?
Answer: Its AC50 is 2.05 µM (active).

Question: And the outcome [13]?
Answer: Its outcome is “inactive”.

Question: Which outcome [4] does the source give for `CC(C)(c1cc(Br)c(OCCO)c(Br)c1)c1cc(Br)c(OCCO)c(Br)c1` here?
Answer: The outcome was “inactive”.

Question: And the AC50 [2]?
Answer: Its AC50 is 20.2 µM (active).

Question: And the AC50 [6]?
Answer: Its AC50 is 2.62 µM (active).

Question: What does the source list for `Cc1ccc(C2OC[C@@H]3OC(c4ccc(C)cc4)O[C@H]([C@H](O)CO)[C@@H]3O2)cc1` (stereo partly drawn)?
Answer: outcome [2]: inactive; outcome [14]: inactive

Question: Which results are given for `Cc1cc(C)c(C)c(C)c1`?
Answer: outcome [4]: inactive; outcome [6]: inactive

Question: Which results are given for `CCCCC/C=C\C/C=C\CCCCCCCC(=O)OC`?
Answer: AC50 [15]: 6.61 µM (active); AC50 [9]: 45.1 µM (active); AC50 [14]: 25 µM (active); AC50 [12]: 16.9 µM (active)

Question: For `CC1(C)S[C@@H]2[C@H](NC(=O)COc3ccccc3)C(=O)N2[C@H]1C(=O)O`, which outcome [3] is on record?
Answer: The outcome was “inactive”.

Question: For `CCC(C)C=O` (stereo not drawn), which AC50 [5] is on record?
Answer: Its AC50 is 8.8 µM (active).

Question: And the AC50 [2]?
Answer: The AC50 was 16.2 µM (active).

Question: For `CCCOC(=O)CCCCC(=O)OCCC`, which AC50 [6] is on record?
Answer: Its AC50 is 2 µM (active).

Question: What about the AC50 [7] of the same compound?
Answer: Its AC50 is 42.3 µM (active).

Question: How did the outcome [2] turn out when `O=C1CCCC(=O)O1` was run?
Answer: The outcome was “inactive”.

Question: How did the AC50 [16] turn out when `c1ccc2c(c1)ccc1ncccc12` was run?
Answer: Its AC50 is 20.2 µM (active).

Question: How did the outcome [2] turn out when `Nc1cccc(C(F)(F)F)c1` was run?
Answer: Its outcome is “inactive”.

Question: With `CCC(CC)C(=O)O` as the compound, how does the AC50 [4] read?
Answer: Its AC50 is 4.56 µM (active).

Question: What about the outcome [9] of the same compound?
Answer: Its outcome is “inactive”.

Question: With `C=C(C)CCO` as the compound, how does the AC50 [2] read?
Answer: Its AC50 is 38.2 µM (active).

Question: What does the source list for `CNC(=S)N(C)C`?
Answer: AC50 [4]: 18.6 µM (active); AC50 [5]: 1.04 µM (active); outcome [6]: inactive; outcome [7]: inactive

Question: `CCOC(=O)[C@H](C)O` was tested. Which outcome [2] did it give?
Answer: Its outcome is “inactive”.

Question: And the outcome [13]?
Answer: The outcome was “inactive”.
